Test results reported in PubChem BioAssay (NCI).
This is part of a sample that, as a whole, favours compounds with a hit. Of some 83,000 tested, about 20% had one in any assay.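 Note: values are percent growth. 100 is the growth of untreated cells, values between 100 and 0 indicate rising inhibition; between -100 and 0 indicates cell death.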 A number with no mark means an inactive call. Calls of active or inactive are those of the source. Rule for the calls: active = growth percent below 10; inactive = the rest.

What follows are compounds tested on PC-3 prostate (assay: NCI-60 one-dose screen, 48 h (100 = growth as untreated, 0 = no growth, -100 = all killed)). Details: 10 µM unless noted.
For CCCCC(=O)Nc1nc2ccc(SCCC)cc2s1, the growth was 47.8%. With CC(C)(C)C(=O)/C=c1/[nH]c(=O)/c(=C/c2ccccc2O)s1 the growth was 53.4%. For CC[C@@]1(O)C(=O)OCc2c1cc1n(c2=O)Cc2c-1nc1ccccc1c2/C=N/OC(C)(C)C, the growth was 23.6%. For COc1ccc(OC)c(NCC(=O)n2nc(/C=C\c3ccc(O)c(OC)c3)cc2/C=C\c2ccc(O)c(OC)c2)c1, the growth was 23.2%. O=C1OC(=O)C2C3CC(c4ccccc43)C12 (stereo not given) showed a growth of 92.1%. In the case of COc1ccc2c(c1)OC(N)=C(C#N)C2c1ccc(F)cc1 (stereo not given), the growth is reported as 27.9%. For S=C=NP1(N=C=S)=NP(N=C=S)(N=C=S)=NP(N=C=S)(N=C=S)=NP(N=C=S)(N=C=S)=N1 (stereo not given), the growth was 86.4%. COc1cc(-c2nc(N)n(CC(=O)Nc3ccc(/C(C)=N\O)cc3)n2)cc(OC)c1OC showed a growth of 76.7%. Compound COc1cc2ncnc(Oc3ccc(NC(=O)Nc4ccc(CN5CCOCC5)c(C(F)(F)F)c4)c4ccccc34)c2cc1OC has a growth of 40%. COc1ccc(-c2c(C#N)cnc(N)c2-c2nc3cc(C)c(C)cc3[nH]2)cc1 gave a growth of 57.8%. In the case of c1ccc(CNCCN(CCNCc2ccccn2)Cc2ccc3ccccc3c2)nc1, the growth is reported as -0.81% (active). Work on C=C1C(=O)O[C@H]2[C@H]1CC/C(C(=O)Nc1ccc(OC)c(C(N)=O)c1O)=C\CC[C@@]1(C)O[C@@H]21 yielded a growth of 95.3%. Cc1ccc2oc(=O)cc(C3C(C#N)=C(N)Oc4c3ccc3ccccc43)c2c1 (stereo not given) gave a growth of 55.6%. Work on COc1ccc(-c2nn(-c3ccc(NC(=O)c4cc(C(F)(F)F)cc(C(F)(F)F)c4)cc3)cc2-c2ccncc2)cc1Cl yielded a growth of 45.1%. In the case of Cc1cccc(NCS(=O)(=O)O)c1, the growth is reported as 93%. For O=C(O)c1ccccc1C(=O)c1ccc(I)cc1, the growth was 91.2%. CC1(C)CC(=O)C2=C(C1)OC1=C(C(=O)CC(C)(C)C1)C2c1ccc(OCc2cn(-c3ccc(F)cc3F)nn2)cc1 showed a growth of 77.7%. Work on CC(C)(CCN=C(N)Nc1ccccn1)c1ccc(C(F)(F)F)cc1 yielded a growth of 19.7%. CC(=O)c1cc2c(c(O)c1C)C(=O)C(=O)c1c(O)cccc1-2 was tested, and the growth was -26.4% (active). With O=C(Nc1ccc(F)cc1)Nc1ccc(Cl)c([N+](=O)[O-])c1 the growth was 6.25% (active). Compound C#C[C@H](O)/C=C/CCCCCCC#C[C@H](O)CC[C@@H](O)C#CCCCCCC/C=C/[C@@H](O)C#C has a growth of 80.7%. O=C(Nc1ccc(-n2cc(-c3ccncc3)c(-c3ccc(O)c(Cl)c3)n2)cc1)c1ccc(Cl)c(C(F)(F)F)c1 gave a growth of 14.4%. Cc1nccc2c3ccc(OCc4cn(Cc5ccc(Br)cc5)nn4)cc3n(CCCc3ccccc3)c12 was tested, and the growth was 77.9%. In the case of NCC(=O)NS(=O)(=O)OC[C@H]1O[C@@H](n2cnc3c(N)ncnc32)[C@H](O)[C@@H]1O, the growth is reported as 9.66% (active). With C[C@H]1C=C(C[C@@H](O)CC#CC#CCCCCC[C@@H](O)[C@H]2CCC(=O)O2)C(=O)O1 the growth was 111%. In the case of CN1CCN(C(=O)/C=C/c2ccc([N+](=O)[O-])o2)CC1, the growth is reported as 95.7%. In the case of OCc1cnccc1NC12CC3CC(CC(C3)C1)C2, the growth is reported as 102%. In the case of Nc1nccc(=S)[nH]1, the growth is reported as 102%. In the case of COc1cc(C(=O)N2CCN(C(=O)c3cc(OC)c(OCc4ccccc4)cc3N)CC2)c(N)cc1OCc1ccccc1, the growth is reported as 106%. Work on C[C@@H]1CC2C3C[C@H](F)C4=CC(=O)C=C[C@]4(C)[C@@]3(F)[C@@H](O)C[C@]2(C)[C@@]1(O)C(=O)CO (stereo not given in full) yielded a growth of 86.1%. In the case of CCCCCn1ncc(-c2c(O)c(O)cc3c(O)c(-c4c(C)cc5c(-c6cnn(CCCCC)n6)c(O)c(O)cc5c4O)c(C)cc23)n1, the growth is reported as -25.3% (active). COc1ccc(NC(=O)COCCOCCNC[C@@H]2C(=O)O[C@H]3[C@H]2CC/C(COC(=O)OC/C2=C/CC[C@@]4(C)O[C@H]4[C@H]4OC(=O)[C@@H](CN(C)C)[C@@H]4CC2)=C\CC[C@@]2(C)O[C@@H]32)c(O)c1C(N)=O was tested, and the growth was 80.2%. Cc1cc(C)c(O)c(C(=O)CC(Br)C(=O)O)c1 (stereo not given) was tested, and the growth was 89.7%. COc1ccc(-c2[nH]c3ccccc3c2/C=C(\C#N)S(=O)(=O)c2ccccc2)cc1 was tested, and the growth was 30.9%. In the case of NC(=NCCCOc1ccc(F)cc1)Nc1ccc(Cl)c(Cl)c1, the growth is reported as 63.9%.
